Among the targets are LARS1 (UniProt Q9P2J5); LDHB (UniProt P07195); MCM7 (UniProt P33993); MYO9B (UniProt Q13459); NOC4L (UniProt Q9BVI4); NUP62 (UniProt P37198); NDUFA6 (UniProt P56556); NAP1L4 (UniProt Q99733); MAD1L1 (UniProt Q9Y6D9); MARS1 (UniProt P56192); MCM6 (UniProt Q14566); NDUFAF4 (UniProt Q9P032); NDUFS2 (UniProt O75306); MAPK14 (UniProt Q16539); MYH9 (UniProt P35579); NUP160 (UniProt Q12769); RAE1 (UniProt P78406); NCAPD2 (UniProt Q15021); NMI (UniProt Q13287); LSM4 (UniProt Q9Y4Z0); NUDT5 (UniProt Q9UKK9); NUP88 (UniProt Q99567); NOL7 (UniProt Q9UMY1); MED4 (UniProt Q9NPJ6); NDUFA5 (UniProt Q16718); MYDGF (UniProt Q969H8); NPM1 (UniProt P06748); MAP1B (UniProt P46821); NCBP1 (UniProt Q09161); NIP7 (UniProt Q9Y221); NUP85 (UniProt Q9BW27); MCM2 (UniProt P49736); NUP50 (UniProt Q9UKX7); MBOAT7 (UniProt Q96N66); OSBPL11 (UniProt Q9BXB4); PAFAH1B2 (UniProt P68402); PAM16 (UniProt Q9Y3D7); PAXBP1 (UniProt Q9Y5B6); PDE4DIP (UniProt Q5VU43); PELP1 (UniProt Q8IZL8); PFKP (UniProt Q01813); PHC2 (UniProt Q8IXK0); PNN (UniProt Q9H307); PNO1 (UniProt Q9NRX1); RPL23A (UniProt P62750); PRPF31 (UniProt Q8WWY3); PSME2 (UniProt Q9UL46); PUF60 (UniProt Q9UHX1); RAD50 (UniProt Q92878); RAN (UniProt P62826); RNF20 (UniProt Q5VTR2); RPF1 (UniProt Q9H9Y2); RPLP2 (UniProt P05387); RREB1 (UniProt Q92766); SIN3A (UniProt Q96ST3); RSL24D1 (UniProt Q9UHA3); RTCB (UniProt Q9Y3I0); RUVBL2 (UniProt Q9Y230); RWDD1 (UniProt Q9H446); SDHA (UniProt P31040); SEH1L (UniProt Q96EE3); SEPTIN11 (UniProt Q9NVA2); SEPTIN2 (UniProt Q15019); SERBP1 (UniProt Q8NC51).

Assay in all cases: cross-linking mass spectrometry
Conditions in all cases: DSBSO, in cells or nuclear extract, not told apart

LSM4, sequence (Q9Y4Z0 whole entry): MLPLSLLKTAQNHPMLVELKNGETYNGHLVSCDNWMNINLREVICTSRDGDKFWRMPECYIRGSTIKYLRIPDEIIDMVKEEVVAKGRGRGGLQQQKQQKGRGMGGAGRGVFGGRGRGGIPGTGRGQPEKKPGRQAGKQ
MCM6, sequence (Q14566 whole entry): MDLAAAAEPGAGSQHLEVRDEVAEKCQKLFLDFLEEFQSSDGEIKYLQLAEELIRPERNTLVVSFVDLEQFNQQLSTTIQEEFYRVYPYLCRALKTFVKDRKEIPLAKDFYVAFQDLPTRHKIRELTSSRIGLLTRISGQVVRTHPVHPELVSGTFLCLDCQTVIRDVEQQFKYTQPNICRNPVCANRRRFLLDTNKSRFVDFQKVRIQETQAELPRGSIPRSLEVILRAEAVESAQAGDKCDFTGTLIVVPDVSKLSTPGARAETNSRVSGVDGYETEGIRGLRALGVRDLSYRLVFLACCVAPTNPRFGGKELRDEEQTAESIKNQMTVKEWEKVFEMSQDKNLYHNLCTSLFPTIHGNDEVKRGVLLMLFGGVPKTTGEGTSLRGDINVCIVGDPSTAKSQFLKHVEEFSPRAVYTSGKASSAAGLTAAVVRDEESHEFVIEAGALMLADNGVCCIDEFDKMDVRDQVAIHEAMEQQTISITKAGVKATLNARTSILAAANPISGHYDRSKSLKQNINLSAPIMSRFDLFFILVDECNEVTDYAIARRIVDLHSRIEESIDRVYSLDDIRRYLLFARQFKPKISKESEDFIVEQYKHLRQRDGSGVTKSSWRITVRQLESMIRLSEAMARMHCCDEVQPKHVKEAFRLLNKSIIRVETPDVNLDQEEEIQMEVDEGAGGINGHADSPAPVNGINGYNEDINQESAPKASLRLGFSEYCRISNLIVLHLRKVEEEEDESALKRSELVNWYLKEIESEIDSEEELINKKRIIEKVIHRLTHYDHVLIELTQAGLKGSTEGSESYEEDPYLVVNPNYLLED
HDAC1, Q13547, sequence (Q13547 whole entry): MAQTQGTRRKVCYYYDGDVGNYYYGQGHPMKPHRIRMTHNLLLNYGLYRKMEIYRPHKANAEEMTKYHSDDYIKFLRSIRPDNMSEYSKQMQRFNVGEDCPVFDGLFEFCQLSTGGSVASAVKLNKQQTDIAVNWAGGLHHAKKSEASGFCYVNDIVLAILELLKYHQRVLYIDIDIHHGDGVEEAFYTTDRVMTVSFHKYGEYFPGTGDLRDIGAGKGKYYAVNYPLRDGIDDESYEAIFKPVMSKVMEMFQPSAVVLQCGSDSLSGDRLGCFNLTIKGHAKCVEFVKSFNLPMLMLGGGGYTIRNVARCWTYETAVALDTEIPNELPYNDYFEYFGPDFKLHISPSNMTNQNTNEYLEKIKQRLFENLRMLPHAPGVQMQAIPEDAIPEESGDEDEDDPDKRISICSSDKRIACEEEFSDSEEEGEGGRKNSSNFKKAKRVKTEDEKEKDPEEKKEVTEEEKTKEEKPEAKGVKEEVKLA
RAD50, sequence (Q92878 whole entry): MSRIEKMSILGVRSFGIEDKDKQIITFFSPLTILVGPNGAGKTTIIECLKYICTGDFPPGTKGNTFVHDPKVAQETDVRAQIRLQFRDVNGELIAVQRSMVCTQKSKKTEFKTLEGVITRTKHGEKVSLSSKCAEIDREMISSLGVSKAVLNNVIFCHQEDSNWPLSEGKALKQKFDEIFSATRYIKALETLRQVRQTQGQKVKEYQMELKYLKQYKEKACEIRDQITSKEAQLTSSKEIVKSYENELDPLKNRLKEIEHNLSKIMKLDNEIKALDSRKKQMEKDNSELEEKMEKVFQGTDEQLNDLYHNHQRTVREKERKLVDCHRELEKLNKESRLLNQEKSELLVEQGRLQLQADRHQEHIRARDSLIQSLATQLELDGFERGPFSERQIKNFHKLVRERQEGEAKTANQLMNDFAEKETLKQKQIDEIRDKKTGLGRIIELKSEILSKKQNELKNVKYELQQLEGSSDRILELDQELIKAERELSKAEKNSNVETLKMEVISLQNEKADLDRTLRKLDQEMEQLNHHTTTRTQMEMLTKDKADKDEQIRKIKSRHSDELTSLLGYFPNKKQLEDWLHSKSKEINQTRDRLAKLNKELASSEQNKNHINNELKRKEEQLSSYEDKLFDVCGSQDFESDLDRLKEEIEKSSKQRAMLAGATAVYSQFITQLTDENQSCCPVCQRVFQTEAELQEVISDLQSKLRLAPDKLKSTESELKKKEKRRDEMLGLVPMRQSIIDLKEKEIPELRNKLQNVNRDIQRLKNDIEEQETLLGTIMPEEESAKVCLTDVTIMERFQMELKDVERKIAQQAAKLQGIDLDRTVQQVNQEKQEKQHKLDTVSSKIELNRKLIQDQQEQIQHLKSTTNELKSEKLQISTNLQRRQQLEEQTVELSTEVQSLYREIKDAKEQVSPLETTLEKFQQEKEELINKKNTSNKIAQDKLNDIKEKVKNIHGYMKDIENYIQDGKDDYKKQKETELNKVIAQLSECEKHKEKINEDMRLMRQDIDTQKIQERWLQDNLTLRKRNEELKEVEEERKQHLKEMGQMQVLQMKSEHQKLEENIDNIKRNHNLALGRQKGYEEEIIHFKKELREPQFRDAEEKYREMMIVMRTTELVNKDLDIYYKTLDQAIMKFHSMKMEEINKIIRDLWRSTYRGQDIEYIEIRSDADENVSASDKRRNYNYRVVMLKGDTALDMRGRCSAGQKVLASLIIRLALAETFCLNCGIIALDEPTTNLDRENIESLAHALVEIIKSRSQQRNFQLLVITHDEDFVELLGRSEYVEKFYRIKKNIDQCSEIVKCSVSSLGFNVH
NUP98, P52948, sequence (P52948 whole entry): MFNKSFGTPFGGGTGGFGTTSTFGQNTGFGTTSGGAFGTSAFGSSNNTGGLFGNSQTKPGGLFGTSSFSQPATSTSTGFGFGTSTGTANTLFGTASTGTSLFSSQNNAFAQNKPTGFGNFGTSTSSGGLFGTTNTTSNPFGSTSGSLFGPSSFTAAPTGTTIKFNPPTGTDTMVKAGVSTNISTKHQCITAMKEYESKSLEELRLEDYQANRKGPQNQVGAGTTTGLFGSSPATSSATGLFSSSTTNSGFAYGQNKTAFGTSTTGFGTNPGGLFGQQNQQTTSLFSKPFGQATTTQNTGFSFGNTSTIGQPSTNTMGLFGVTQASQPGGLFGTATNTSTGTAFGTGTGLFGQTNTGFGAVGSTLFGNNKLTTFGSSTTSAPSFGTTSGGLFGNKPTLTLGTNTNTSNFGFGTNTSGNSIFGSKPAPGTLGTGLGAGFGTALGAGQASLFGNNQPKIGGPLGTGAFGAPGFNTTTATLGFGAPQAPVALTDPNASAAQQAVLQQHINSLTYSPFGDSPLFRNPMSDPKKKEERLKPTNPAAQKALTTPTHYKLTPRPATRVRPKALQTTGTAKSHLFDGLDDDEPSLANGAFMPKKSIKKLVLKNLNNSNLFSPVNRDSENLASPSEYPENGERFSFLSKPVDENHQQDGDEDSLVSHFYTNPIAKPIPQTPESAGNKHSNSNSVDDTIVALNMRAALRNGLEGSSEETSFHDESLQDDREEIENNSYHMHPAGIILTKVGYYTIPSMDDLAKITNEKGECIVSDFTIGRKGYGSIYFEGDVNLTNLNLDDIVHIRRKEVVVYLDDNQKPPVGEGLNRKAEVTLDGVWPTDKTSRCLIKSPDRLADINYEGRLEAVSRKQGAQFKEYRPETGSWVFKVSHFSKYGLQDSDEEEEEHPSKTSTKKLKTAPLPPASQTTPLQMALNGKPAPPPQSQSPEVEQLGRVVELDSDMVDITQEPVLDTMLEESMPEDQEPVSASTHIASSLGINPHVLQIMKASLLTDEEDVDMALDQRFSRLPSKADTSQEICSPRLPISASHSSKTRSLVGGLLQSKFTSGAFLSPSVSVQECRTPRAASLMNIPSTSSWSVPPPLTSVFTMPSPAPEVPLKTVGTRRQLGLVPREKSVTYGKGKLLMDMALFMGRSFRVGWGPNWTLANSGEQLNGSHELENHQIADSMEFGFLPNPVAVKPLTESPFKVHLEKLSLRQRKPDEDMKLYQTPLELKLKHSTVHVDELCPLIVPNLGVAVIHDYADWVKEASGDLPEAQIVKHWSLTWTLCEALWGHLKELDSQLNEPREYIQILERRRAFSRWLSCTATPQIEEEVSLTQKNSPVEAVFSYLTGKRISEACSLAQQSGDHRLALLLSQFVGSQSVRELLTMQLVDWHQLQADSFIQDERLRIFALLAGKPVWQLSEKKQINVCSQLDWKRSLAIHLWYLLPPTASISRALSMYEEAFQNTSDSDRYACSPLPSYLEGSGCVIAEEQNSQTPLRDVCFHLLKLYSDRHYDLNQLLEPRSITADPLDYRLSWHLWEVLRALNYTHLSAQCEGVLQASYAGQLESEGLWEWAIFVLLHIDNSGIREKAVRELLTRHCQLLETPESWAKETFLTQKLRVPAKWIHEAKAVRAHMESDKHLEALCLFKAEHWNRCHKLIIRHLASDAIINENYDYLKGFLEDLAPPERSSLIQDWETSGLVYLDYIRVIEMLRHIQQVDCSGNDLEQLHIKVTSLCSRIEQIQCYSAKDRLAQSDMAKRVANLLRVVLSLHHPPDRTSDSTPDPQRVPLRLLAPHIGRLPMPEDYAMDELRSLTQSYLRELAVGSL
RPF1, sequence (Q9H9Y2 whole entry): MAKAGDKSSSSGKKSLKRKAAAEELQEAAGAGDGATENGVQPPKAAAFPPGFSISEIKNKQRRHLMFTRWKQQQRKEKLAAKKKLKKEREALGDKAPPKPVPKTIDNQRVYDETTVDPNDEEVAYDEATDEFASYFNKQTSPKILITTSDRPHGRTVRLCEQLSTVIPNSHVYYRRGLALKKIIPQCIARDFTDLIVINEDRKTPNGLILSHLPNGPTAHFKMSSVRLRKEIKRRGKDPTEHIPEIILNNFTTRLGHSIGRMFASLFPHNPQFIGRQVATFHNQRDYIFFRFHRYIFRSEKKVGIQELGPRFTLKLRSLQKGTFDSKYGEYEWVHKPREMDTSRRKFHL
NCBP2, P52298, sequence (P52298 whole entry): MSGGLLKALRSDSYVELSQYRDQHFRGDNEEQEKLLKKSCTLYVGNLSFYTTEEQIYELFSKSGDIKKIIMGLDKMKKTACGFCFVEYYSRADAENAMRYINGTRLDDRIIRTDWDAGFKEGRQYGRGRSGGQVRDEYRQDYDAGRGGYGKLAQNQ

Regarding IARS1, P41252, the cross-linked residues result with LARS1 was “K796 - K9”. In the case of LDHA, P00338, the cross-linked residues result in the experiment with LDHB is “K14 - K156”. Regarding MCM3, P25205, in the experiment with MCM7, the cross-linked residues result is reported as “K435 - K236”. In the case of H1-2, P16403, in the experiment with MYO9B, the cross-linked residues entry is given as “K140 - K1390”. As for NOP14, P78316, the cross-linked residues entry with NOC4L is listed as “K535 - K342”. Take NUP214, P35658: the cross-linked residues result in the experiment with NUP62 is listed as “K755 - K371”. For NDUFS4, O43181, the cross-linked residues entry with NDUFA6 was “K73 - K116”.

Take NAP1L1, P55209: the cross-linked residues result in the experiment with NAP1L4 is “K87 - K105”. With MAD2L1, Q13257, the cross-linked residues result with MAD1L1 is “K122 - K666”. On to EEF1E1, O43324, for which, in the experiment with MARS1, the cross-linked residues entry is “K21 - K663”. Consider MCM7, P33993, for which the cross-linked residues entry with MCM6 was “K75 - K197”. Turning to NDUFS7, O75251, the results for the cross-linked residues result with NDUFAF4 and with NDUFS2 were “K55 - K107” and “K136 - K78”, respectively. On to MAPKAPK2, P49137, for which the cross-linked residues result with MAPK14 is on record as “K307 - K233”.

As to TPR, P12270, the cross-linked residues result in the experiment with MYH9 is listed as “K854 - K1614”.

Take NUP98, P52948: the figures for the cross-linked residues result in the experiment with NUP160 and with RAE1 were “K1749 - K1096” and “K175 - K252”, respectively. Consider SMC2, O95347, for which, in the experiment with NCAPD2, the cross-linked residues result is “K1014 - K78”.

In the case of IFI35, P80217, the cross-linked residues result with NMI is “K47 - K254”. In the case of PATL1, Q86TB9, the cross-linked residues entry with LSM4 is on record as “K398 - K80”.

Take PYCR2, Q96C36: the cross-linked residues result in the experiment with NUDT5 is reported as “K47 - K210”.

Turning to NUP62, P37198, the cross-linked residues result in the experiment with NUP88 is “K415 - K642”. Turning to UTP15, Q8TED0, the cross-linked residues entry in the experiment with NOL7 is reported as “K416 - K210”. On to MED1, Q15648, for which the cross-linked residues entry in the experiment with MED4 is recorded as “K70 - K81”. Take NDUFA10, O95299: the cross-linked residues entry with NDUFA5 was “K80 - K30”.

For the substance PRKCSH, P14314, the cross-linked residues entry in the experiment with MYDGF is “K436 - K161”.

Take NPM3, O75607: the cross-linked residues entry with NPM1 is “K125 - K27”.

Take H1-5, P16401: the cross-linked residues result with MAP1B is recorded as “K161 - K2291”. Turning to NCBP2, P52298, the cross-linked residues result with NCBP1 was “K68 - K607”.

NOP2, P46087: in the experiment with NIP7, the cross-linked residues result is on record as “K423 - K72”. For SEH1L, Q96EE3, in the experiment with NUP85, the cross-linked residues result was “K314 - K59”. Take MCM4, P33991: the cross-linked residues result in the experiment with MCM2 is given as “K819 - K807”. In the case of LSM7, Q9UK45, in the experiment with LSM4, the cross-linked residues result is given as “K8 - K80”. CSE1L, P55060: the cross-linked residues result in the experiment with NUP50 is given as “K726 - K62”.

For the substance COX6B1, P14854, the cross-linked residues entry with MBOAT7 is on record as “K47 - K468”. As to MCM2, P49736, the cross-linked residues result with MCM6 is given as “K591 - K517”.

For the substance PPA1, Q15181, the cross-linked residues result with OSBPL11 is on record as “K238 - K660”. For PAFAH1B1, P43034, the cross-linked residues result in the experiment with PAFAH1B2 is “K147 - K145”. On to DNAJC19, Q96DA6, for which the cross-linked residues entry with PAM16 is listed as “K93 - K82”. For the substance TFIP11, Q9UBB9, in the experiment with PAXBP1, the cross-linked residues entry was “K267 - K682”.

Take IMMT, Q16891: the cross-linked residues result with PDE4DIP is “K343 - K1022”. For the substance NOL9, Q5SY16, in the experiment with PELP1, the cross-linked residues entry is given as “K670 - K216”.

Take PFKM, P08237: the cross-linked residues result with PFKP was “K476 - K736”. As for RING1, Q06587, in the experiment with PHC2, the cross-linked residues result is “K297 - K598”. For the substance SAP18, O00422, the cross-linked residues entry in the experiment with PNN is reported as “K74 - K109”. Take NPM1, P06748: the values for the cross-linked residues result with PNO1 and with RPL23A were “K267 - K77” and “K141 - K30”, respectively. Take SNU13, P55769: the cross-linked residues result in the experiment with PRPF31 is listed as “K86 - K315”. Regarding PSME1, Q06323, the cross-linked residues entry with PSME2 is on record as “K190 - K180”. As to SRSF11, Q05519, the cross-linked residues entry in the experiment with PUF60 is on record as “K58 - K69”. For ACTR1B, P42025, the cross-linked residues result with RAD50 is listed as “K324 - K651”.

Regarding MRE11, P49959, in the experiment with RAD50, the cross-linked residues result is “K393 - K1190”.

XPO1, O14980: the cross-linked residues entry in the experiment with RAN was “K426 - K159”. For the substance RNF40, O75150, the cross-linked residues result in the experiment with RNF20 was “K862 - K834”.

WDR74, Q6RFH5: in the experiment with RPF1, the cross-linked residues entry was “K151 - K182”. Still for that read-out and setting: to MAK16, Q9BXY0 belongs “K164 - K302”. For the substance RPLP1, P05386, in the experiment with RPLP2, the cross-linked residues entry is recorded as “K33 - K25”. Regarding HDAC1, Q13547, the cross-linked residues result in the experiment with RREB1 is given as “K74 - K259”; with SIN3A it was “K220 - K552”. Turning to GTPBP4, Q9BZE4, the cross-linked residues entry with RSL24D1 is on record as “K448 - K88”. With RTRAF, Q9Y224, in the experiment with RTCB, the cross-linked residues entry was “K185 - K492”. As for HAUS3, Q68CZ6, the cross-linked residues entry with RUVBL2 is reported as “K595 - K177”. Turning to DRG2, P55039, the cross-linked residues result with RWDD1 was “K311 - K166”. As to SDHB, P21912, the cross-linked residues result with SDHA is recorded as “K167 - K167”.

Turning to NUP43, Q8NFH3, the cross-linked residues result in the experiment with SEH1L is “K161 - K96”.

As for SEPTIN2, Q15019, the cross-linked residues entry with SEPTIN11 is given as “K249 - K190”. For the substance SEPTIN6, Q14141, the cross-linked residues entry with SEPTIN2 is given as “K191 - K249”. With RPS12, P25398, the cross-linked residues result with SERBP1 is listed as “K116 - K299”.

These data come from article PMC12350791.
